Only some compounds are listed: those with a hit (about 19% of all), similar ones and a draw of the others.
HT1080NT lethal: qHTS for induction of synthetic lethality in tumor cells producing 2HG: qHTS for the HT-1080-NT fibrosarcoma cell line; 1.6% of 360,000 active; Potency, µM (top dose mostly 46.1 µM), actives largely listed as cytotoxic; HT-1080-NT fibrosarcoma viability, CellTiter-Glo ATP luminescence, 48 h;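 also: NT is the 2HG producing partner of a matched IDH1 knockdown line; nearly all actives have a fitted effect of over 55% in size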
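Fibrosarcoma NT cells, 750 per well in 5% FBS RPMI, were exposed to compound for 48 hours. Viability: CellTiter-Glo luminescence.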
HT1080 IDH1KD tx: qHTS for induction of synthetic lethality in tumor cells producing 2HG: qHTS for the HT-1080-IDH1KD cell line | Potency, µM (titrated, usually from 46.1 µM), actives largely listed as cytotoxic | 2% of 360,000 active | HT-1080 IDH1 knockdown viability, ATP luminescence, 48 h | AID 686971, 2013
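Knockdown cells (IDH1KD HT-1080) received compounds 2 h after plating at 750 cells/well and were kept 48 h at 37 °C in 5% FBS RPMI. A CellTiter-Glo luminescence read gave % activity for curve fitting.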
TDP1 cell noCPT: qHTS for Inhibitors of human tyrosyl-DNA phosphodiesterase 1 (TDP1): qHTS in cells in absence of CPT | DT40 Tdp1-/- hTDP1 cells, no CPT, ATP luminescence, 48 h | 15% of 420,000 active | Potency, µM (series often up to 46.2 µM), most hits filed as inhibitors; also: nearly all actives have a fitted effect of over 55% in size
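Luminescent ATP content (CellTiter-Glo) served as the growth readout. Knockout chicken DT40 cells expressing human TDP1 were exposed to compounds without camptothecin for a minimum 48 hr at 37 °C.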
KB-3-1 tox: qHTS assay for MDR1-selective chemotherapeutics: Primary screen using the parental adenocarcinoma cell KB-3-1; KB-3-1 viability, CellTiter-Glo ATP luminescence, 72 h; Potency, µM (titrated, usually from 46.1 µM), usual class: cytotoxic; 1.4% of 400,000 active; AID 1347075, 2019; also: nearly all actives have a fitted effect of over 60% in size
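KB-3-1 parental drug-naive adenocarcinoma cells in DMEM/10% FBS, incubated 72 h at 37 C with pin-transferred compounds across a concentration series. Viability by CellTiter-Glo luminescence; concentration-response curves fitted after normalization.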
KB-V1 cytotox: qHTS assay for MDR1-selective chemotherapeutics: Primary screen using the drug-selected MDR subline cells KB-V1; Potency, µM (highest dose often 46.1 µM), usual class: cytotoxic; 3.4% of 400,000 active; KB-V1 MDR cells viability, CellTiter-Glo, 72 h; AID 1347076, 2019; also: nearly all actives have a fitted effect of over 60% in size
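KB-V1 cells (P-gp-expressing MDR subline of KB-3-1) in phenol-red-free DMEM with 10% FBS were exposed to library compounds over a concentration series for 72 h at 37 degrees C. Viability read by CellTiter-Glo luminescence; concentration-effect curves fitted after normalization.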
TDP1 cell CPT: qHTS for Inhibitors of human tyrosyl-DNA phosphodiesterase 1 (TDP1): qHTS in cells in presence of CPT. chicken DT40 Tdp1-/-;hTDP1 cells + 20 nM CPT, ATP luminescence, 48 h. Potency, µM (highest dose often 46.2 µM), most hits filed as inhibitors. 12% of 420,000 active. AID 686979, 2013; also: nearly all actives have a fitted effect of over 55% in size
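Cell growth measured by CellTiter-Glo luminescence after a minimum 48 h, 37 C compound exposure with 20 nM CPT in Tdp1-knockout DT40 cells stably expressing hTDP1, seeded 400/well; qHTS titration format.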
A number is an active result; ! = not active in a repeat; [ ] = remark or other dose. Calls follow the shape of the dose curve; as a rule, active = well fitted curve in the direction sought with a large enough effect; inconclusive = small, poorly fitted or top-dose-only effect, or another doubt; inactive = no such curve, though single readings can be large; an effect the other way counts as inactive or inconclusive.

COc1cc(OC)c(NC(=O)CSC2=Nc3ccccc3N=C(c3ccc(F)cc3)C2)cc1Cl was read as TDP1 cell noCPT inconclusive, KB-3-1 tox inactive, KB-V1 cytotox inactive and TDP1 cell CPT inconclusive.
For O=C(C1=C[C@@H](c2ccc(Br)cc2)C[C@@H](OCc2ccc(CO)cc2)O1)N1CCN(Cc2ccc3c(c2)OCO3)CC1 the results were HT1080NT lethal inactive, HT1080 IDH1KD tx inconclusive, TDP1 cell noCPT 18.4µM, KB-3-1 tox inconclusive, KB-V1 cytotox inconclusive and TDP1 cell CPT inconclusive.
`Cn1cc(C(=O)NCCc2ccc(Cl)cc2)c(=O)c2cc(S(=O)(=O)N3CCCCC3)ccc21` gave TDP1 cell noCPT inactive, KB-3-1 tox inconclusive, KB-V1 cytotox inactive and TDP1 cell CPT inactive.
For Cc1cccc(Nc2ncc(NC(=O)c3cccc(F)c3)c(Nc3cccc(C)c3)n2)c1 the results were TDP1 cell noCPT 5.8µM, KB-3-1 tox inactive, KB-V1 cytotox inactive and TDP1 cell CPT 7.3µM.
For Cc1ccc(OCCC(=O)OCC(=O)NC(=O)c2ccccc2)cc1 the results were HT1080NT lethal inactive, HT1080 IDH1KD tx inactive, TDP1 cell noCPT inactive, KB-3-1 tox inactive, KB-V1 cytotox inactive and TDP1 cell CPT inactive.
Screening CC(CC(=O)NNC(=O)c1cccc(Cl)c1)c1ccccc1 (centres undefined) returned HT1080NT lethal inactive, HT1080 IDH1KD tx inactive, TDP1 cell noCPT inactive, KB-3-1 tox inactive, KB-V1 cytotox inactive and TDP1 cell CPT inactive.
O=C(CSc1cccc[n+]1[O-])c1cc2ccccc2o1 was read as HT1080NT lethal 7.3µM, HT1080 IDH1KD tx 16µM, TDP1 cell noCPT inconclusive, KB-3-1 tox 18µM, KB-V1 cytotox 21µM and TDP1 cell CPT 21µM.
Cc1cc(N2CCOCC2)nc2ccc(NC(=O)CCC(=O)N3CCN(c4ccc(F)cc4)CC3)cc12 was read as HT1080NT lethal inactive, HT1080 IDH1KD tx inactive, TDP1 cell noCPT 8.2µM, KB-3-1 tox inactive, KB-V1 cytotox inconclusive and TDP1 cell CPT 9.2µM.
`COc1ccc(NC(=O)c2cc(SC)ccc2Cl)cc1` gave HT1080NT lethal inactive, HT1080 IDH1KD tx inactive, TDP1 cell noCPT inconclusive, KB-3-1 tox inactive, KB-V1 cytotox 15µM and TDP1 cell CPT 23µM.
`Cc1ccccc1-c1nn2c(-c3ccccc3)nnc2s1` gave HT1080NT lethal inactive, HT1080 IDH1KD tx inactive, TDP1 cell noCPT inactive, KB-3-1 tox inactive, KB-V1 cytotox inactive and TDP1 cell CPT inactive.
For COc1ccc(NC(=O)C2Cc3c(-c4cccc(F)c4)ccnc3O2)cn1 (centres undefined) the results were HT1080NT lethal inactive, HT1080 IDH1KD tx inactive, TDP1 cell noCPT 16µM, KB-3-1 tox inconclusive, KB-V1 cytotox inconclusive and TDP1 cell CPT inconclusive.
`Cc1cnc(C(=O)OCC(=O)NCc2ccc3c(c2)OCO3)cn1` gave HT1080NT lethal inactive, HT1080 IDH1KD tx inactive, TDP1 cell noCPT inactive, KB-3-1 tox inactive, KB-V1 cytotox inactive and TDP1 cell CPT inactive.
`COCCNC(=O)CCSc1nc(-c2ccc(OC)cc2)cc(C(F)(F)F)n1` gave HT1080NT lethal inconclusive, HT1080 IDH1KD tx inactive, TDP1 cell noCPT 20.6µM, KB-3-1 tox inactive, KB-V1 cytotox inactive and TDP1 cell CPT 23.1µM!.
For CCc1ccccc1NC(=O)CCC(=O)N1CC(C)Oc2ccc(C)cc21 (centres undefined) the results were TDP1 cell noCPT inconclusive, KB-3-1 tox inactive, KB-V1 cytotox inactive and TDP1 cell CPT inconclusive.
`Cc1ccc(-n2c(C)n[nH]c2=S)cc1` gave HT1080NT lethal inactive, HT1080 IDH1KD tx inactive, TDP1 cell noCPT inactive, KB-3-1 tox inactive, KB-V1 cytotox inconclusive and TDP1 cell CPT inactive.

From PubChem
